# ± gives the standard deviation.
# T1: HaloTag-ATRX ADD domain (163-292)
# T1 chain: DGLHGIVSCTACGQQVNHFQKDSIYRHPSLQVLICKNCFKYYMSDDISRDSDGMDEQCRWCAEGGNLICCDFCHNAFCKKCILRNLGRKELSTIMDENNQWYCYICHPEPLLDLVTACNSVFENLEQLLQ
# B1: H3 112-124 I H A Kac R V T I M P K D I (peptide)
# chain: IHAKRVTIMPKDI
# B2: H3 112-124 I H A Kme R V T I M P Kac D I (peptide)
# chain: IHAKRVTIMPKDI
# B3: H3 112-124 I H A Kme R V T I M P Kme D I (peptide)
# chain: IHAKRVTIMPKDI
# B4: H3 112-124 I H A Kme R V T I M P Kme2 D I (peptide)
# chain: IHAKRVTIMPKDI
# B5: H3 112-124 I H A Kac Rme2a V T I M P K D I (peptide)
# chain: IHAKRVTIMPKDI
# Tests used:
# Assay in all cases: peptide microarray binding signal (635 nm), min-max normalized on array (fraction of array maximum); higher = stronger binding
# Conditions in all cases: peptide region: H3 112-124
# [1] = biological target: T1, HaloTag-ATRX ADD domain (163-292)
# Method in brief: (§1)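 An Axon GenePix 4000B scanned the arrays at 635 nm for signal and at 532 nm to catch misprints. Those arrays held histone 13-mer peptide–cellulose conjugates printed in triplicate on nitrocellulose with a Cy3 tracer, blocked overnight at 4°C and probed for 1 h at 4°C with biotin-labelled HaloTag reader fusions (10 nM to 1 μM) plus streptavidin-Alexa Fluor 647 or with rabbit histone antibodies (1:10,000 to 1:2,000) plus anti-rabbit Alexa 647. Each binding signal is a triplicate-spot mean intensity, scaled min-max within its library.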
# [2] = biological target: HaloTag-ING2 PHD (mouse Ing2 200-280)
# Method in brief: as §1
# [3] = biological target: anti-H3K4me3 antibody ab8580
# Method in brief: as §1
# [4] = biological target: anti-H3K9me3 antibody ab8898
# Method in brief: as §1
# [5] = peptide modifications: H3K115ac, binder concentration: 1:2,000 dilution
# [6] = peptide modifications: H3K115ac, binder concentration: 1:10,000 dilution
# [7] = peptide modifications: H3K115me1 H3K122ac, binder concentration: 1:2,000 dilution
# [8] = peptide modifications: H3K115me1 H3K122ac, binder concentration: 1:10,000 dilution
# [9] = peptide modifications: H3K115me1 H3K122me1, binder concentration: 1:2,000 dilution
# [10] = peptide modifications: H3K115me1 H3K122me1, binder concentration: 1:10,000 dilution
# [11] = peptide modifications: H3K115me1 H3K122me2, binder concentration: 1:2,000 dilution
# [12] = peptide modifications: H3K115me1 H3K122me2, binder concentration: 1:10,000 dilution
# [13] = peptide modifications: H3K115ac H3R116me2a, binder concentration: 1:2,000 dilution
# [14] = peptide modifications: H3K115ac H3R116me2a, binder concentration: 1:10,000 dilution
binder,measurement,setting,value
B1,peptide microarray binding signal,"[1]; peptide modifications: H3K115ac, binder concentration: 50 nM",0.0131 ± 0.00019
same,peptide microarray binding signal,"[1]; peptide modifications: H3K115ac, binder concentration: 500 nM",0.0422 ± 0.0053
same,peptide microarray binding signal,"[2]; peptide modifications: H3K115ac, binder concentration: 10 nM",0.0158 ± 0.0028
same,peptide microarray binding signal,"[2]; peptide modifications: H3K115ac, binder concentration: 100 nM",0.0152 ± 0.00051
same,peptide microarray binding signal,[3]; [5],0.00323 ± 0.00038
same,peptide microarray binding signal,[3]; [6],0.00228 ± 0.00013
same,peptide microarray binding signal,[4]; [5],0.00832 ± 0.00014
same,peptide microarray binding signal,[4]; [6],0.00329 ± 0.00029
B2,peptide microarray binding signal,"[1]; peptide modifications: H3K115me1 H3K122ac, binder concentration: 50 nM",0.00345 ± 6.5e-05
same,peptide microarray binding signal,"[1]; peptide modifications: H3K115me1 H3K122ac, binder concentration: 500 nM",0.0061 ± 0.00013
same,peptide microarray binding signal,"[2]; peptide modifications: H3K115me1 H3K122ac, binder concentration: 10 nM",0.00746 ± 0.00035
same,peptide microarray binding signal,"[2]; peptide modifications: H3K115me1 H3K122ac, binder concentration: 100 nM",0.0111 ± 0.00029
same,peptide microarray binding signal,[3]; [7],0.00249 ± 0.0011
same,peptide microarray binding signal,[3]; [8],0.001484 ± 1.4e-05
same,peptide microarray binding signal,[4]; [7],0.000997 ± 1.4e-05
same,peptide microarray binding signal,[4]; [8],0.00104 ± 2.8e-05
B3,peptide microarray binding signal,"[1]; peptide modifications: H3K115me1 H3K122me1, binder concentration: 50 nM",0.00511 ± 9.8e-05
same,peptide microarray binding signal,"[1]; peptide modifications: H3K115me1 H3K122me1, binder concentration: 500 nM",0.0109 ± 9.7e-05
same,peptide microarray binding signal,"[2]; peptide modifications: H3K115me1 H3K122me1, binder concentration: 10 nM",0.0179 ± 0.0021
same,peptide microarray binding signal,"[2]; peptide modifications: H3K115me1 H3K122me1, binder concentration: 100 nM",0.0298 ± 0.0035
same,peptide microarray binding signal,[3]; [9],0.00187 ± 0.00022
same,peptide microarray binding signal,[3]; [10],0.00234 ± 0.00015
same,peptide microarray binding signal,[4]; [9],0.00121 ± 5.5e-05
same,peptide microarray binding signal,[4]; [10],0.00115
B4,peptide microarray binding signal,"[1]; peptide modifications: H3K115me1 H3K122me2, binder concentration: 50 nM",0.00423 ± 4.3e-05
same,peptide microarray binding signal,"[1]; peptide modifications: H3K115me1 H3K122me2, binder concentration: 500 nM",0.00881 ± 0.00019
same,peptide microarray binding signal,"[2]; peptide modifications: H3K115me1 H3K122me2, binder concentration: 10 nM",0.0148 ± 0.0012
same,peptide microarray binding signal,"[2]; peptide modifications: H3K115me1 H3K122me2, binder concentration: 100 nM",0.0263 ± 0.0033
same,peptide microarray binding signal,[3]; [11],0.0016 ± 6.6e-05
same,peptide microarray binding signal,[3]; [12],0.001826 ± 1.7e-05
same,peptide microarray binding signal,[4]; [11],0.00125 ± 6.5e-05
same,peptide microarray binding signal,[4]; [12],0.00133 ± 2.3e-05
B5,peptide microarray binding signal,"[1]; peptide modifications: H3K115ac H3R116me2a, binder concentration: 50 nM",0.00787 ± 0.00018
same,peptide microarray binding signal,"[1]; peptide modifications: H3K115ac H3R116me2a, binder concentration: 500 nM",0.0159 ± 0.00051
same,peptide microarray binding signal,"[2]; peptide modifications: H3K115ac H3R116me2a, binder concentration: 10 nM",0.0239 ± 0.00027
same,peptide microarray binding signal,"[2]; peptide modifications: H3K115ac H3R116me2a, binder concentration: 100 nM",0.0365 ± 0.0046
same,peptide microarray binding signal,[3]; [13],0.00423 ± 0.00017
same,peptide microarray binding signal,[3]; [14],0.00394 ± 0.00014
same,peptide microarray binding signal,[4]; [13],0.00278 ± 0.00019
same,peptide microarray binding signal,[4]; [14],0.00306 ± 0.0002
